Measured values from the supplement of paper PMC3545927.
This is one part of the list. The true hit rate is not given.

Biological target: furin, P09958
Test: furin cleavage Z-score vs untreated control; higher = more cleavage, active = 3.5 or more, inactive = 1 or less, 8 variable residues between constant flanks
Experimental: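 Multiplexed peptide-cDNA fusion cleavage assay. 8-mer variable peptides flanked by constant Cys-Ala (N-term) and Ala-Gly-Asn-Ala-Ser-Ala-Ser-Ala (C-term) and conjugated to a cDNA oligonucleotide were bead-immobilised via the N-terminus. They were treated with purified furin at a 1:10 enzyme:substrate ratio in 50 mM HEPES pH 7.5, 1 mM CaCl2, 100 mM NaCl for 7.5, 15 or 30 min. Released cDNA was counted by next-generation sequencing, and log counts versus no-furin controls were lowess-adjusted and converted to robust Z-scores.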

Sequence of furin, P09958 (P09958 whole entry): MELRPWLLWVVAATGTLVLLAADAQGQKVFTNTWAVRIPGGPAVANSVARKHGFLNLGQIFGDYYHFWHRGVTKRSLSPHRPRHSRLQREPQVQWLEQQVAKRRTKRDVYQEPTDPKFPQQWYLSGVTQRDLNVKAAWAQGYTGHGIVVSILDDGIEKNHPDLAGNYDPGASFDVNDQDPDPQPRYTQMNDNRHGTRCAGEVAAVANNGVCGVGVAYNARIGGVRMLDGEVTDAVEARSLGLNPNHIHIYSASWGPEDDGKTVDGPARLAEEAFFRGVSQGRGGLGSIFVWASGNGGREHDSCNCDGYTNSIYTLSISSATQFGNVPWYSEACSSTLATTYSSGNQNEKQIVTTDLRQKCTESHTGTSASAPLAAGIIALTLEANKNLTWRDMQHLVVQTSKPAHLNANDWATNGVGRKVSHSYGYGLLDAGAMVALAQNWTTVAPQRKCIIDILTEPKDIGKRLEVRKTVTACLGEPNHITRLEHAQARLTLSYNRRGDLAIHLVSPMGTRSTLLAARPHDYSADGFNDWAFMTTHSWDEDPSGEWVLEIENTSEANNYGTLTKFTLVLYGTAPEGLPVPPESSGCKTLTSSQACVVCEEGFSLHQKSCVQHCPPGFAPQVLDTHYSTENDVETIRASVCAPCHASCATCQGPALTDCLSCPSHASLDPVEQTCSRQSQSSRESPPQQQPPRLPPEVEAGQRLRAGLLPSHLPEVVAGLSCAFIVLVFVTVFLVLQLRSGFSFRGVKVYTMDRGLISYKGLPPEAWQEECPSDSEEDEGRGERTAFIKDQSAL

| Sequence | furin cleavage Z-score (7.5 min) | furin cleavage Z-score (15 min) | furin cleavage Z-score (30 min) |
| --- | --- | --- | --- |
| CADGPDGPEEAGNASASA [CS6] | -0.625 (inactive) | -0.697 (inactive) | 0.000165 (inactive) |
| CAVSVIPTSGAGNASASA [HC872] | -1.15 (inactive) | -1.43 (inactive) | -0.759 (inactive) |
| CALALLSCLTAGNASASA [HC250] | 0.23 (inactive) | 0.192 (inactive) | 0.0802 (inactive) |
| CAASPRVARFAGNASASA [FS-1586] | 7.18 (active) | 7.05 (active) | 9.24 (active) |
| CAAGHAVGIFAGNASASA [HC747] | 0.991 (inactive) | -0.922 (inactive) | -0.149 (inactive) |
| CASCQRRTRFAGNASASA [FS-379] | -0.682 (inactive) | 1.81 | 2.4 |
| CAASIRHARFAGNASASA [FS-580] | 4.24 (active) | 6.42 (active) | 7.16 (active) |
| CAASHRSTRFAGNASASA [FS-1309] | 0.749 (inactive) | 3.07 | 5.05 (active) |
| CADAAARVTAAGNASASA [HC1130] | -0.857 (inactive) | -0.374 (inactive) | -0.0041 (inactive) |
| CADAARVARFAGNASASA [FS-220] | 1.88 | 3.12 | 3.56 (active) |
| CAEVTCHRPSAGNASASA [HC2358] | 0.503 (inactive) | 1.09 | -0.419 (inactive) |
| CASTPCSCHLAGNASASA [HC2540] | -2.32 (inactive) | -0.121 (inactive) | -0.978 (inactive) |
| CAVVCCSMPYAGNASASA [HC2079] | 1.07 | 1.5 | 0.76 (inactive) |
| CAMEECSQHRAGNASASA [HC1773] | 0.467 (inactive) | 0.921 (inactive) | 2.83 |
| CAAQQTRGLLAGNASASA [HC677] | -1.39 (inactive) | -0.431 (inactive) | 0.105 (inactive) |
| CAPRARAARRAGNASASA [FS-1550] | 4.8 (active) | 6.53 (active) | 7.08 (active) |
| CARRARQARRAGNASASA [FS-1071] | -0.692 (inactive) | 0.798 (inactive) | 2.53 |
| CARRARASDRAGNASASA [FS-2176] | 3.3 | 2.19 | 4.92 (active) |
| CAIKARAACRAGNASASA [HC1519] | 0.264 (inactive) | -0.0832 (inactive) | 0.862 (inactive) |
| CASLRAFTEAAGNASASA [HC1538] | -0.614 (inactive) | -1.13 (inactive) | 0.282 (inactive) |
| CATLGRHRRIAGNASASA [FS-305] | 0.637 (inactive) | 4.75 (active) | 4.61 (active) |
| CAYLARNARIAGNASASA [FS-319] | -0.614 (inactive) | -1.5 (inactive) | 0.218 (inactive) |
| CAVGSKQRRIAGNASASA [FS-631] | -0.93 (inactive) | -0.511 (inactive) | -0.419 (inactive) |
| CANKNRLRRIAGNASASA [FS-696] | 2.17 | 3.21 | 3.66 (active) |
| CAGLSRHRRIAGNASASA [FS-1329] | 4.21 (active) | 4.36 (active) | 4.6 (active) |
| CAEINRPRRIAGNASASA [FS-156] | 0.686 (inactive) | -0.166 (inactive) | 0.217 (inactive) |
| CASLVRNRRIAGNASASA [FS-626] | 3.81 (active) | 7.06 (active) | 7.84 (active) |
| CALYNRTRRIAGNASASA [FS-61] | -0.475 (inactive) | 0.0321 (inactive) | 0.723 (inactive) |
